Mtb MenB inh: M. tuberculosis MenB inhibitors, primary screen, biochemical, absorbance; MenB enzyme assay, absorbance read-out; inhibition, % (test concentration not listed); 100,000 compounds, 0.43% hits; AID 540299, 2011; in the data active = inhibition above about 21%, passing the limit was not always enough
Target sequence (P9WNP5 whole entry, looked up): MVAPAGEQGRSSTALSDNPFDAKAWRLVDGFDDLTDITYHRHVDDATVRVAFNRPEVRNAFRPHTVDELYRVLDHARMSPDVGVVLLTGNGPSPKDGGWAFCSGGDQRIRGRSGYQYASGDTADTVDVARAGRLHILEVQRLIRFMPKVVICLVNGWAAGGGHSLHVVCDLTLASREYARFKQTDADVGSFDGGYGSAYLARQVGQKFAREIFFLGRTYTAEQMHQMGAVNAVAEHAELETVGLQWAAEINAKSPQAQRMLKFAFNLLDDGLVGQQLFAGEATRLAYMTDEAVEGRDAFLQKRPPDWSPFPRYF
Polio RdRp inh: poliovirus RdRp elongation inhibitors, primary screen, biochemical, fluorescence polarization, total intensity; Genome polyprotein (Poliovirus type 1 (strain Mahoney)), P03300; poliovirus polymerase elongation; active compounds read low; % elongation, % (compound at 16.7 µg/mL); 150,000 compounds, 0.66% hits; in the data active = % elongation below about 90%
AID504770: growth inhibition of E. coli YBA685, primary screen, V. cholerae RctB inhibitors | E. coli YBA685 rctB-dependent plasmid, OD600 growth, 3 h; active compounds read low | z-score (test concentration not listed) | 130,000 compounds, 0.27% hits; in the data active = z-score below about -2, passing the limit was not always enough
Mtb MbtI inh: MbtI salicylate synthase inhibitors, primary screen, biochemical, fluorescence intensity; purified MbtI enzyme, fluorescence intensity read-out; 100,000 compounds, 0.89% hits; inhibition, % (concentration not given with the values); AID 493033, 2011; P9WFX0; in the data active = inhibition mostly above about 56%, no sharp cut-off; inactive = mostly below about 77%
Numbers stand for hits. Most compounds without a hit are left out; they make up all but 1.4% or so of the library.

`COCn1nc(-c2ccc(Cl)cc2Cl)oc1=S` gave Mtb MenB inh inactive, Polio RdRp inh inactive, AID504770 inactive and Mtb MbtI inh inactive.
`COc1cc(CC(=O)Nc2cc(Cl)ccc2Sc2nncn2C)cc(OC)c1OC` gave Mtb MenB inh inactive, Polio RdRp inh inactive, AID504770 inactive and Mtb MbtI inh inactive.
For Cc1ccc(-c2nc(N3CCN(c4ccc(F)cc4)CC3)c3ccccc3n2)cc1 the results were Mtb MenB inh inactive, Polio RdRp inh inactive, AID504770 inactive and Mtb MbtI inh inactive.
For Cc1ccc(-c2n[nH]c(=S)[nH]c2=O)cc1 the results were Mtb MenB inh inactive, Polio RdRp inh inactive, AID504770 inactive and Mtb MbtI inh inactive.
For CCCn1c(NC(=O)[C@@H](NS(=O)(=O)c2ccccc2)C(C)C)nc2ccccc21 the results were Mtb MenB inh inactive, Polio RdRp inh inactive, AID504770 inactive and Mtb MbtI inh inactive.
For CCOC(=O)N1CCC(c2nc(C)sc2C(=O)NCc2ccc(C)cc2)CC1 the results were AID504770 inactive.
`Cn1cccc1/C=C/C(=O)O` gave Mtb MenB inh inactive, Polio RdRp inh 76, AID504770 inactive and Mtb MbtI inh inactive.
For Cc1cc(=O)[nH]c2c(C)c(Cl)ccc12 the results were Mtb MenB inh 29, Polio RdRp inh inactive, AID504770 inactive and Mtb MbtI inh inactive.
O=C(NCCCSc1ccccc1)Nc1ccccc1 was read as Mtb MenB inh inactive, Polio RdRp inh inactive, AID504770 inactive and Mtb MbtI inh inactive.
O=S(=O)(CS(=O)(=O)Sc1ccc(Cl)cc1)Sc1ccc(Cl)cc1 was read as Mtb MenB inh inactive, Polio RdRp inh inactive, AID504770 -3.5 and Mtb MbtI inh inactive.
Screening O=C(C[n+]1cccc(C(=O)Nc2ccccc2)c1)c1ccc(N2C(=O)c3ccccc3C2=O)cc1 returned Mtb MenB inh inactive, Polio RdRp inh inactive, AID504770 inactive and Mtb MbtI inh 57.
For C/C=C1/CN2CCC34C(=C(C(=O)OC)C1CC23)Nc1c(O)cccc14 (stereo not given) the results were Mtb MenB inh inactive, Polio RdRp inh inactive, AID504770 inactive and Mtb MbtI inh inactive.
Screening COC(=O)c1ccc(Oc2coc3cc(OC)ccc3c2=O)cc1 returned AID504770 inactive.
`CC(O)c1nc2cc3ccccc3cc2[nH]1` (stereo not given) gave Mtb MenB inh 34, Polio RdRp inh inactive, AID504770 inactive and Mtb MbtI inh inactive.
For CCOC(=O)c1oc2ccccc2c1COC(=O)c1ccc2c(c1)OCO2 the results were Mtb MenB inh inactive, Polio RdRp inh inactive, AID504770 inactive and Mtb MbtI inh inactive.
For Cc1cc(C)cc(NC(=O)c2sc3nc(-c4cc5ccccc5oc4=O)[nH]c(=O)c3c2C)c1 the results were Polio RdRp inh inactive.
For CCO/C=C1\C(=O)N(C)C(=O)c2ccccc21 the results were Polio RdRp inh 10, AID504770 inactive and Mtb MbtI inh inactive.
Screening C#CCSc1n[nH]c(-c2ccccc2)n1 returned Mtb MenB inh inactive, Polio RdRp inh inactive, AID504770 inactive and Mtb MbtI inh 83.
Screening COc1ccc(-c2sc(C(=O)O)cc2C)cc1 returned Mtb MenB inh inactive, Polio RdRp inh inactive, AID504770 inactive and Mtb MbtI inh inactive.
CC1(C)N=C(c2ccccc2)C(=S)N1C(=O)c1ccccc1 was read as Mtb MenB inh inactive, Polio RdRp inh inactive, AID504770 inactive and Mtb MbtI inh 56.6.
Screening O=S(=O)(Nc1ccccc1-c1ccccc1)c1cccs1 returned Mtb MenB inh 52, Polio RdRp inh inactive, AID504770 inactive and Mtb MbtI inh inactive.
Screening O=C(NC1CCS(=O)(=O)C1)Sc1ccccc1 (stereo not given) returned Mtb MenB inh inactive, Polio RdRp inh inactive, AID504770 inactive and Mtb MbtI inh 52.
O=C(c1ccco1)n1c(=S)nc2ccccn21 was read as Mtb MenB inh inactive, Polio RdRp inh 83.0 and AID504770 inactive.
`O=C1c2ccccc2C(=O)N1SSN1C(=O)c2ccccc2C1=O` gave Mtb MenB inh inactive, Polio RdRp inh 85, AID504770 inactive and Mtb MbtI inh inactive.
Screening CC1(C)CC(=O)C(C2(O)C(=O)NC(=O)NC2=O)=C(O)C1 returned Mtb MenB inh inactive, Polio RdRp inh 56.0, AID504770 inactive and Mtb MbtI inh inactive.
Screening COC(CNc1ncnc2sc(-c3ccccc3)cc12)OC returned Mtb MenB inh inactive, Polio RdRp inh inactive, AID504770 inactive and Mtb MbtI inh 79.8.
For COc1cc(S(=O)(=O)N2CCC3(CC2)OCCO3)ccc1-n1cnnn1 the results were Mtb MenB inh inactive, Polio RdRp inh inactive, AID504770 inactive and Mtb MbtI inh inactive.
Screening COc1cccc(C2=C(C(C)=O)Sc3nncn3N2C(C)=O)c1 returned Polio RdRp inh 87.0.
Screening OCc1nc2ccccc2n1Cc1ccccc1Cl returned Mtb MenB inh inactive, Polio RdRp inh inactive, AID504770 inactive and Mtb MbtI inh inactive.
CCCCN(CC)CCCNC(=O)c1cc2c(-c3ccc(OC)c(OC)c3)nn(C)c2s1 was read as Polio RdRp inh 80.0.
`Cc1ccc(C)c(C(=O)/C=C/C(=O)O)c1` gave Mtb MenB inh 67, Polio RdRp inh inactive and AID504770 inactive.
`CC1(C)CC(=O)C2=C(C1)N=C1c3ccccc3C(=O)C1C2c1ccc(O)c(O)c1` (stereo not given) gave AID504770 inactive and Mtb MbtI inh 85.5.
`Cc1ccc(S(=O)(=O)N2CCOCC2)cc1C(=O)OCc1nc2ccc(Cl)cc2n1CCO` gave Mtb MenB inh inactive, Polio RdRp inh inactive, AID504770 inactive and Mtb MbtI inh inactive.
Cc1ccc(C(C(=O)NC2CCCCC2)N(C)C)cc1 (stereo not given) was read as Mtb MenB inh inactive, Polio RdRp inh inactive, AID504770 inactive and Mtb MbtI inh inactive.
O=C(NC1(C(F)(F)F)Oc2ccc(Cl)cc2O1)N1CCCCC1 (stereo not given) was read as Mtb MbtI inh inactive.
Screening O=C(O)CCSc1n[nH]c(=S)s1 returned Mtb MenB inh inactive, Polio RdRp inh inactive, AID504770 inactive and Mtb MbtI inh inactive.
CCS(=O)(=O)c1ccc2oc(=O)c(/C=C(\O)C(C)(C)C)nc2c1 was read as Mtb MenB inh 55, Polio RdRp inh inactive, AID504770 inactive and Mtb MbtI inh inactive.
For N#Cc1cc(Cl)ccc1Nc1ncnc(N)n1 the results were AID504770 -2.4.
`COc1ccc(C(O)(CCc2ccccc2)C(CN2CCCCC2)c2ccccc2)cc1` (stereo not given) gave Mtb MenB inh inactive, Polio RdRp inh inactive, AID504770 inactive and Mtb MbtI inh inactive.
Screening CCOC(=O)c1c(C)n(C)c2ccc(OCC)cc12 returned Mtb MenB inh inactive, Polio RdRp inh inactive and AID504770 inactive.
`C=CCN1C(=O)/C(=N/N=C/c2ccc(OC)c(O)c2)c2ccccc21` gave Mtb MenB inh inactive, Polio RdRp inh inactive, AID504770 inactive and Mtb MbtI inh inactive.
`Cn1c(N)c(C#N)c2c(c1=S)CCCC2` gave Mtb MenB inh inactive, Polio RdRp inh 88.0, AID504770 -2.85 and Mtb MbtI inh inactive.
For CC1COc2c(N3CCN(C)CC3)c(F)cc3c(=O)c(C(=O)O)cn1c23 (stereo not given) the results were Mtb MenB inh inactive, Polio RdRp inh inactive, AID504770 -5.2 and Mtb MbtI inh inactive.
